GASC-1 inh = inhibitors of human GASC-1 (JMJD2C) demethylase; hit rate 0.069% among 330,000; GST-JMJD2C(1-420) H3K9me3 demethylation, DELFIA europium; inhibition, % at 2.35 µM; Q9H3R0;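 active = more than half of a compound's replicate wells show inhibition beyond 50%, single wells judged on their own value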;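 note: signal counts dimethyl H3K9 product captured on neutravidin plate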
Pemphigus Ab inh = human desmoglein-3 autoantibody binding inhibition; P32926; DSG3-coupled beads, scFv-anti-DSG3-GFP binding, flow cytometry; hits give low values; binding (percent of control), % at 10 µM; hit rate 0.48% among 310,000; AID 588358;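 active = binding more than 3 SD below its plate's average and above zero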;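 note: hits lower antibody fragment binding to DSG3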
GRK2 aptamer HTS = human GRK2 inhibition via aptamer displacement. bead flow cytometry, FAM-aptamer displacement from GRK2. inhibition of aptamer binding, % at 10 µM. hit rate 0.59% among 330,000. AID 488847;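 active = inhibition of aptamer binding above 40%, roughly 3 SD of noise, on plates passing a quality check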;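 note: median bead fluorescence of bound FAM aptamer so fluorescent compounds give negative values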
Target sequence (P25098 whole entry, looked up): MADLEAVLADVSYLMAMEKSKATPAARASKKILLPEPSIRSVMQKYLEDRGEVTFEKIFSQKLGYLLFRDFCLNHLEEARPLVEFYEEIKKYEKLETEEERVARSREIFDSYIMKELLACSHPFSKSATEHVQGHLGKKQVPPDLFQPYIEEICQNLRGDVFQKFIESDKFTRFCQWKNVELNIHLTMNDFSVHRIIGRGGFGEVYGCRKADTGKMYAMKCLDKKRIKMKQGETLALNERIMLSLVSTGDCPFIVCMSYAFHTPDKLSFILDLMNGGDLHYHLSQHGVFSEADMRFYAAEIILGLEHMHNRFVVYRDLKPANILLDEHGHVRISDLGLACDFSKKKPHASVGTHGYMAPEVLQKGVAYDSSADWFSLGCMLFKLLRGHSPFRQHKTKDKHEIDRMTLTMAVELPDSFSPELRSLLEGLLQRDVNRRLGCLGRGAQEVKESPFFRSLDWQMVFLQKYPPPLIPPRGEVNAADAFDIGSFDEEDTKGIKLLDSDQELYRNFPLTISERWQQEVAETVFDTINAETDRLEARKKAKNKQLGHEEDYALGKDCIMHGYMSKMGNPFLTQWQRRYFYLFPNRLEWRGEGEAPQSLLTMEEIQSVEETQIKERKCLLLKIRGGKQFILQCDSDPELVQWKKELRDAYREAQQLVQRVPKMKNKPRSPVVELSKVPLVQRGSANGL
VLA-4 inh = inhibition in a human VLA-4 binding assay. P13612. VLA-4 expressing cells, ligand binding flow cytometry. inhibition, % (about 7 µM as worked out from the volumes in the protocol). hit rate 0.2% among 330,000. AID 2557; in the data active = inhibition above about 50%
PREPL inh = inhibits the human prolyl oligopeptidase-like enzyme. recombinant PREPL, fluorescence polarization activity-based probe. Q4J6C6. AID 2751. inhibition, % at 5.96 µM. hit rate 0.68% among 320,000; in the data active = inhibition above about 43%
Numbers stand for hits. Shown are actives, neighbours in structure and some others; about 1.6% of the full set was active somewhere.

How did COc1ccc2cc3c(N)nn(C(=O)c4ccc(F)cc4)c3nc2c1 do in these assays?
GASC-1 inh: inactive; Pemphigus Ab inh: 62; GRK2 aptamer HTS: inactive; VLA-4 inh: inactive; PREPL inh: inactive

How did CCCCCCNC(=O)c1cc(S(=O)(=O)N2CCc3ccccc32)ccc1F do in these assays?
GASC-1 inh: inactive; Pemphigus Ab inh: 87; GRK2 aptamer HTS: inactive; VLA-4 inh: inactive; PREPL inh: inactive

How did Clc1ccc(-c2ccc(C=Nc3ccc(N4CCOCC4)cc3)o2)cc1 do in these assays?
GASC-1 inh: inactive; Pemphigus Ab inh: inactive; GRK2 aptamer HTS: inactive; VLA-4 inh: inactive; PREPL inh: inactive

How did C#CCn1c(O)c(N=NC(=O)CNC(=O)c2cccnc2)c2ccccc21 do in these assays?
GASC-1 inh: inactive; Pemphigus Ab inh: inactive; GRK2 aptamer HTS: inactive; VLA-4 inh: inactive; PREPL inh: inactive

Results for CC(=O)NNc1cc(C)nc(NS(=O)(=O)c2ccc(C)cc2)n1 ?
GASC-1 inh: inactive; Pemphigus Ab inh: inactive; GRK2 aptamer HTS: inactive; VLA-4 inh: inactive; PREPL inh: inactive

What do the screens show for `C/C=C\C=C/C(=O)Nc1cccc(C2=NOC3(C2)C[C@@H](C(N)=O)N(C(=O)/C=C/C=C\C)C3)c1` (stereo partly drawn)?
GASC-1 inh: inactive; Pemphigus Ab inh: 68; GRK2 aptamer HTS: inactive; VLA-4 inh: inactive; PREPL inh: inactive

How did CCOC(=O)[C@H]1[C@H]2COc3ccc(OC)cc3[C@@H]2N2C(=O)c3cc(C)ccc3NC(=O)[C@@]12C do in these assays?
GASC-1 inh: 52; Pemphigus Ab inh: inactive; PREPL inh: inactive

Results for Cc1ccccc1NC(=O)Cc1nc(COC(=O)c2cccc([N+](=O)[O-])c2)cs1 ?
GASC-1 inh: inactive; Pemphigus Ab inh: 78; GRK2 aptamer HTS: inactive; VLA-4 inh: inactive; PREPL inh: inactive

How did COc1cc(O)c2c(c1)OC(c1ccc(O)cc1)CC2=O (stereo not drawn) do in these assays?
GASC-1 inh: inactive; Pemphigus Ab inh: inactive; GRK2 aptamer HTS: inactive; VLA-4 inh: inactive; PREPL inh: inactive

How did N#C/C(C(=O)Oc1ccccc1)=C1/Nc2ccccc2-c2ccccc21 do in these assays?
GASC-1 inh: inactive; Pemphigus Ab inh: inactive

How did CC1=CCC2C(=O)N(c3ccc(C)c(Br)c3)C(=O)C2C1 (stereo not drawn) do in these assays?
GASC-1 inh: inactive; Pemphigus Ab inh: 48; GRK2 aptamer HTS: inactive; VLA-4 inh: inactive; PREPL inh: inactive

Results for Cc1ccc(S(=O)(=O)NNC(=O)C(O)(c2ccccc2C)c2ccccc2C)cc1 ?
GASC-1 inh: inactive; Pemphigus Ab inh: inactive; GRK2 aptamer HTS: inactive; VLA-4 inh: inactive; PREPL inh: inactive

What do the screens show for `Cc1ccc(NC(=O)COc2ccc(C3SCCS3)cc2)cc1`?
GASC-1 inh: inactive; Pemphigus Ab inh: inactive; GRK2 aptamer HTS: inactive; PREPL inh: inactive

How did CCCOC1CCCN(C(=O)c2cc(COc3ccc(F)c(F)c3)on2)C1 (stereo not drawn) do in these assays?
GASC-1 inh: inactive; Pemphigus Ab inh: inactive; GRK2 aptamer HTS: inactive; VLA-4 inh: inactive; PREPL inh: inactive

How did Cc1ccc(-n2sc3cc(F)ccc3c2=O)c(C)c1 do in these assays?
Pemphigus Ab inh: 63

Results for CCCC(C(=O)Nc1cccc(S(=O)(=O)N2CCCC2)c1)c1ccccc1 (stereo not drawn) ?
GASC-1 inh: inactive; Pemphigus Ab inh: 8.0; GRK2 aptamer HTS: inactive; VLA-4 inh: inactive; PREPL inh: inactive

Results for CC1(C)CC(=O)/C(=C(\O)c2ccccc2)C(=NCCO)C1 ?
GASC-1 inh: inactive; Pemphigus Ab inh: inactive; GRK2 aptamer HTS: inactive; VLA-4 inh: inactive; PREPL inh: inactive

What do the screens show for `CC(=O)Nc1ccc(OC(=O)c2ccco2)cc1`?
GASC-1 inh: inactive; Pemphigus Ab inh: inactive; GRK2 aptamer HTS: inactive; VLA-4 inh: inactive; PREPL inh: inactive

Results for COCCN(C(=O)c1cc(Cl)ccn1)c1c(N)n(Cc2ccccc2)c(=O)[nH]c1=O ?
Pemphigus Ab inh: inactive; GRK2 aptamer HTS: inactive; VLA-4 inh: inactive; PREPL inh: inactive

What do the screens show for `O=C(Cn1nnc(-c2ccccc2NC(=O)c2ccco2)n1)Nc1ccccc1`?
GASC-1 inh: inactive; Pemphigus Ab inh: 6.9; GRK2 aptamer HTS: inactive; VLA-4 inh: inactive; PREPL inh: inactive

What do the screens show for `Cc1ccc(-n2ncc3c(=O)[nH]c(SCC(=O)N4CCN(c5ccccc5)CC4)nc32)cc1`?
GASC-1 inh: inactive; Pemphigus Ab inh: -32; GRK2 aptamer HTS: inactive; VLA-4 inh: inactive; PREPL inh: inactive

How did COc1ccc([C@H]2N[C@]3(CCCN(Cc4ccc(C)cc4)C3=O)[C@H]3C(=O)N(C)C(=O)[C@@H]23)cc1 do in these assays?
Pemphigus Ab inh: inactive

How did Brc1ccc2nc(-c3cccs3)c(NCC3CCCO3)n2c1 (stereo not drawn) do in these assays?
GASC-1 inh: inactive; Pemphigus Ab inh: inactive; GRK2 aptamer HTS: inactive; VLA-4 inh: inactive; PREPL inh: inactive

How did Clc1ccc(-c2ccc(C=Nc3ccc(N4CCOCC4)cc3)o2)c(Cl)c1 do in these assays?
GASC-1 inh: inactive; Pemphigus Ab inh: 27; GRK2 aptamer HTS: inactive; VLA-4 inh: inactive; PREPL inh: inactive

How did Cc1nnc(NC(=O)CSc2cn(Cc3ccccc3)c3ccccc23)s1 do in these assays?
GASC-1 inh: inactive; Pemphigus Ab inh: -20; GRK2 aptamer HTS: inactive; VLA-4 inh: inactive; PREPL inh: inactive

Results for COC(=O)c1ccc(/C=N/Nc2nc3ccccc3[nH]2)cc1 ?
GASC-1 inh: inactive; Pemphigus Ab inh: inactive; GRK2 aptamer HTS: inactive; VLA-4 inh: inactive; PREPL inh: inactive

How did Cc1ccc(OC(C)C(=O)OCC(=O)Nc2sccc2C(N)=O)cc1 (stereo not drawn) do in these assays?
GASC-1 inh: inactive; Pemphigus Ab inh: inactive; GRK2 aptamer HTS: inactive; VLA-4 inh: inactive; PREPL inh: inactive

How did Cc1ccc(C(=O)N/N=C\c2ccc(-c3ccc(Cl)cc3)o2)cn1 do in these assays?
GASC-1 inh: inactive; Pemphigus Ab inh: 92; GRK2 aptamer HTS: inactive; VLA-4 inh: inactive; PREPL inh: inactive

What do the screens show for `O=C(O)c1cc(-c2c[nH]c3ccccc23)nc2cc3ccccc3cc12`?
GASC-1 inh: inactive; Pemphigus Ab inh: inactive; GRK2 aptamer HTS: inactive; VLA-4 inh: inactive; PREPL inh: inactive

Results for Cc1ccc2c(=O)c(C(=O)NCc3cccs3)c[nH]c2c1 ?
GASC-1 inh: inactive; Pemphigus Ab inh: inactive; GRK2 aptamer HTS: inactive; VLA-4 inh: inactive; PREPL inh: 74

What do the screens show for `C[C@H](CO)N1C[C@H](C)[C@H](CN(C)C(=O)Nc2cccc3ccccc23)OCc2cnnn2CCCC1=O`?
Pemphigus Ab inh: inactive

Results for Cc1cc(Br)ccc1NC(=O)CNC(=O)Cn1ncc(Cl)c(Cl)c1=O ?
Pemphigus Ab inh: inactive; GRK2 aptamer HTS: inactive; VLA-4 inh: 50; PREPL inh: inactive

Results for CCCCn1c(NC(=O)c2ccccc2)c(C#N)c2nc3ccccc3nc21 ?
Pemphigus Ab inh: inactive

How did O=C(NCCc1ccccn1)c1c(-c2ccsc2)sc2ccccc12 do in these assays?
Pemphigus Ab inh: inactive; GRK2 aptamer HTS: 70; VLA-4 inh: inactive; PREPL inh: inactive

What do the screens show for `OCCNc1nc(Nc2ccccc2Oc2ccccc2)nc(N2CCCC2)n1`?
GASC-1 inh: inactive; Pemphigus Ab inh: inactive; GRK2 aptamer HTS: inactive; VLA-4 inh: inactive; PREPL inh: inactive

Results for Cc1ccc(CNC(=O)CSc2ccsc2[N+](=O)[O-])cc1 ?
GASC-1 inh: inactive; Pemphigus Ab inh: inactive; GRK2 aptamer HTS: inactive; VLA-4 inh: inactive; PREPL inh: inactive

Screens from PubChem BioAssay.
